Results on seven compounds are retold here after PubChem BioAssay (Tox21).

Values without a mark were called inactive. Results filed as inconclusive are left out. Active and inactive are the calls of the source. Unless noted, calls come from the whole dose curve.

Experiment [1] can be described thus: Nuclear factor erythroid 2-related factor 2/antioxidant responsive element (Nrf2/ARE) small molecule agonists: qHTS cell viability counter screen in human keratinocytes (AID 1919968; active = well fitted curve in the direction sought with a large enough effect in the repeat runs; an effect the other way counts as inactive or inconclusive; note: nearly all actives have a fitted effect of over 55% in size; note: potency is the fitted concentration of half-maximal effect). The method in brief: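 HaCaT ARE reporter line, 1,500 cells/well; 5 h settle, 37 C/5% CO2; cpd in DMSO pinned; 23 h exposure; CellTiter-Fluor, 1 h; fluorescence.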
On the technique in general: Quantitative high-throughput screening tests each substance at several concentrations.

Experiment [2] can be described thus: Nuclear factor erythroid 2-related factor 2/antioxidant responsive element (Nrf2/ARE) small molecule agonists: luciferase reporter gene qHTS assay in human keratinocytes (AID 1919969). Note: nearly all actives have a fitted effect of over 35% in size.
Experiment [3] concerns the target Gonadotropin-releasing hormone receptor (Homo sapiens) (UniProt P30968). The experiment can be described thus: Human gonadotropin-releasing hormone receptor (GnRHR) small molecule agonists, calcium flux assay in GnRHR-HEK293 cells (AID 1920063). Note: nearly all actives have a fitted effect of over 35% in size. The essentials: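 GnRHR-HEK293, 1500 cells/well, 18 h 37 C/5% CO2; Ca dye 1 h 37 C; cpd pinned (DMSO), agonist mode; kinetic FL 480/540, 3 min, 1 s reads; 15 conc, n=3.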
On the technique in general: A change in cytosolic calcium serves as a functional read-out for many receptors and channels.

The target of experiment [4] is KiSS-1 receptor (Homo sapiens) (UniProt Q969F8). The experiment can be described thus: Human kisspeptin (KISS1R) small molecule agonists, calcium flux assay in KISS1R-HEK293 cells (AID 1920064; active = well fitted curve in the direction sought with a large enough effect in the repeat runs; an effect the other way counts as inactive or inconclusive). The method in brief: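 Stable human KISS1R HEK293 line; 18 h plating, 37 C/5% CO2; calcium dye 1 h 37 C; compound pin transfer; kinetic fluorescence Ex/Em 480/540, 3 min.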
Sequence of KiSS-1 receptor (Homo sapiens) (Q969F8 whole entry, looked up): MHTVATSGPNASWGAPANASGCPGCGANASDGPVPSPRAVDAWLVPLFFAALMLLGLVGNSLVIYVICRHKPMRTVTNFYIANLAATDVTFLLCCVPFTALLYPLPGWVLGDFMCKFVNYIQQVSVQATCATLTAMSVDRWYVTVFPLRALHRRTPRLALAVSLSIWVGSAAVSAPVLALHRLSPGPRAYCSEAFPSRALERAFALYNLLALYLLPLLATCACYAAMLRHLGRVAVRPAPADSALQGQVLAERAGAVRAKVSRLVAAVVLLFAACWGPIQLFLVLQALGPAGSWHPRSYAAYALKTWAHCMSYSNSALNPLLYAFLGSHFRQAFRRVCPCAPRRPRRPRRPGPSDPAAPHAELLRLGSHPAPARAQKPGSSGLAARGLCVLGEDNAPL

Experiment [5] is described as follows: G protein-coupled receptor (GPCR) small molecule agonists, calcium flux assay: HEK293 wild type cell line counter screen (AID 1920065). The essentials: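 Kinetic fluorescence at Ex/Em 480/540, recorded every second over 3 min, served as the read-out after compound addition. Each compound was tested at 15 concentrations in triplicate on cells pre-loaded with calcium dye for 1 h.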

Experiment [6] can be described thus: p53 small molecule agonists, cell-based qHTS assay with human liver microsomes (AID 1963577).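 Note: p53 response element beta-lactamase reporter cells with liver microsomes plus NADPH.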 The essentials: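 With metabolic activation: human liver microsomes (0.5 mg/mL final) plus NADPH (0.5 mg/mL final) added alongside compounds to p53RE-bla cells; 16 h 37 C exposure; beta-lactamase read by LiveBLAzer fluorescence.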
Experiment [7] in a line: p53 small molecule agonists, cell-based qHTS assay with rat liver microsomes (AID 1963578). The essentials: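 Metabolic activation by rat liver microsomes and NADPH, each 0.5 mg/mL final, added right after compounds to p53RE-bla reporter cells (4,000/well, plated 5 h earlier). 16 h at 37 C, then LiveBLAzer substrate for 2 h at room temperature in the dark; fluorescence read-out.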

Experiment [8] is described as follows: p53 small molecule agonists, cell-based qHTS assay with human liver microsomes: qHTS cell viability counter screen (AID 1963579). Note: nearly all actives have a fitted effect of over 45% in size. The essentials: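 Metabolic activation used human liver microsomes and NADPH, both 0.5 mg/mL final, over 16 hours at 37 C on p53RE-bla cells (4,000/well). Cytotoxicity measured by CellTiter-Glo luminescence, 30 min at room temperature.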

Experiment [9] can be described thus: p53 small molecule agonists, cell-based qHTS assay with rat liver microsomes: qHTS cell viability counter screen (AID 1963580). Note: nearly all actives have a fitted effect of over 45% in size. The essentials:
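p53RE-bla HCT-116 cells (4,000/well) rested 5 h at 37 C, then given Tox21 compounds in DMSO with rat liver microsomes (0.5 mg/mL final) plus NADPH (0.5 mg/mL final) for 16 h at 37 C. Viability read by CellTiter-Glo luminescence after 30 min at room temperature.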

Experiment [10] can be described thus: p53 small molecule agonists, cell-based qHTS assay: qHTS cell viability counter screen (AID 1963581). Note: nearly all actives have a fitted effect of over 45% in size. Note: potency is the fitted concentration of half-maximal effect. The method in brief: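 HCT-116 p53RE-bla cells, 4,000/well, plated 5 h before compound pin transfer; 16 h at 37 C; bla substrate 2 h RT; then CellTiter-Glo, 30 min RT, luminescence.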
Experiment [11] can be described thus: p53 small molecule agonists, cell-based qHTS assay (AID 1963582; active = well fitted activation curve with a large enough effect in the signal ratio in the repeat runs, not every such curve was filed as active; the % refers to the signal ratio). The essentials: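 Reporter line: p53RE-bla. Pre-incubation 5 h, 37 C, 5% CO2; compound (DMSO, pin tool) 16 h, 37 C; B/G FRET substrate 2 h RT; fluorescence intensity read.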
Experiment [12] deals with Muscarinic acetylcholine receptor M1 (Homo sapiens) (UniProt P11229). The experiment can be described thus: Cholinergic receptor muscarinic 1 (CHRM1) small molecule antagonists, cell-based qHTS assay (AID 1963588). Note: nearly all actives have a fitted effect of over 40% in size. Note: potency is the fitted concentration of half-maximal effect. The essentials:
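CHRM1-CHO calcium-flux assay, antagonist mode. Cells were seeded 18 h, dye-loaded 1 h at 37 C and given compound for 5 min at RT, then acetylcholine was added at 50nM. FDSS fluorescence was read 3 min; 15 concentrations, three runs.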

Experiment [13] shares this target. The experiment can be described thus: Cholinergic receptor muscarinic 1 (CHRM1) small molecule agonists, cell-based qHTS assay (AID 1963589). Note: nearly all actives have a fitted effect of over 35% in size. The essentials:
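Human M1 in stable CHO line; 18 h plating, 1 h dye load 37 C; cpd added (agonist mode); Ca2+ fluorescence kinetic read, 1 s intervals; 15 conc, 3 runs.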

Experiment [14] in a line: cAMP Responsive Elements (CRE) small molecule agonists, cell-based qHTS assay (AID 1963590). The method in brief:
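HEK 293T CRE-bla, 2,000 cells/well, 18 h preincubation 37 C/5% CO2; cpds (DMSO) pinned, 3 h; LiveBLAzer B/G FRET substrate, 2 h RT.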

The nature of experiment [15]: cAMP Responsive Elements (CRE) small molecule antagonists, cell-based qHTS assay (AID 1963591; active = well fitted inhibition curve with a large enough effect in the signal ratio in the repeat runs, not every such curve was filed as active; the % refers to the signal ratio). The essentials:
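Beta-lactamase reporter read by FRET substrate (LiveBLAzer B/G) after 2 h at room temperature. CRE-bla HEK293T cells had received compound plus 0.25 uM (final) NKH477 for 3 h at 37 °C.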

For experiment [16], the target named is Beta-2 adrenergic receptor (Homo sapiens) (UniProt P07550). The experiment can be described thus: Adrenergic beta2 receptor (ADRB2) small molecule antagonists, cell-based qHTS assay (AID 1963592). Note: series mostly up to about 92 µM; nearly all actives have a fitted effect of over 50% in size. The method in brief: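 Cells (CHO, stable ADRB2 overexpression) incubated 18-20hr at 37C; compounds added from DMSO; agonist mix (1nM isoproterenol, 100uM IBMX, 25uM Ro-20-1724) added; 0.5hr RT; d2-cAMP and anti-cAMP-cryptate added; 1hr RT; 665/615 nm read.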
Sequence of Beta-2 adrenergic receptor (Homo sapiens) (P07550 whole entry, looked up): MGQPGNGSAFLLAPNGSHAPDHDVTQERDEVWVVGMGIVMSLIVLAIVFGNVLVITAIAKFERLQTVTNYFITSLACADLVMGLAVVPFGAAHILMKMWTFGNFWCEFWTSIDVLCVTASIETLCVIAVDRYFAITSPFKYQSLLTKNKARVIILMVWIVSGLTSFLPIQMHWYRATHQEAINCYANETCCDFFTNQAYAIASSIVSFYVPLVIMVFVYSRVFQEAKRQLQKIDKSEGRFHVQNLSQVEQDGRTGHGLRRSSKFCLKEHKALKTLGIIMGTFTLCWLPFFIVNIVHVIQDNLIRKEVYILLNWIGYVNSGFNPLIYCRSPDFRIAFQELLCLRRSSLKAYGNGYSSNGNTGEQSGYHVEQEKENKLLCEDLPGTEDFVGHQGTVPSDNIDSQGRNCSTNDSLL

Experiment [17] concerns the target D(2) dopamine receptor (Homo sapiens) (UniProt P14416). The experiment can be described thus: Dopamine D2 receptor (DRD2) small molecule antagonists, cell-based qHTS assay (AID 1963595; active = well fitted inhibition curve with a large enough effect in the signal ratio in the repeat runs, with a control signal flat; the % refers to the signal ratio). The method in brief:
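Human DRD2 antagonist qHTS measuring cAMP by HTRF. The cells are exposed to compound for 10 min, then to NKH477 (200 nM) and quinpirole (12 nM) for 30 min at RT, with Ro20-1724 (0.1 mM) present throughout.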

The target of experiment [18] is Beta-2 adrenergic receptor (Homo sapiens) (UniProt P07550). The experiment can be described thus: Adrenergic beta2 receptor (ADRB2) small molecule agonists, cell-based qHTS assay (AID 1963593).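 Note: CHO cells stably overexpressing human ADRB2.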 The method in brief: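 CHO cells stably over-expressing ADRB2 were plated overnight at 37C, then dosed with compounds plus a stimulation mix containing 100uM IBMX and 25uM Ro-20-1724 for 0.5hr at room temperature. cAMP was measured by HTRF competition, 1hr.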

For experiment [19], the target named is D(2) dopamine receptor (Homo sapiens) (UniProt P14416). The experiment can be described thus: Dopamine D2 receptor (DRD2) small molecule agonists, cell-based qHTS assay (AID 1963594). Note: nearly all actives have a fitted effect of over 35% in size. The essentials:
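HEK293 cells stably expressing DRD2 were cultured 24 h at 37 C, then given Ro20-1724 (0.1 mM final) and compounds for 10 min at room temperature. NKH477 (200nM) was then added for 30 min. cAMP was read by HTRF.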

Experiment [20] addresses 5-hydroxytryptamine receptor 2A (Homo sapiens) (UniProt P28223). The experiment can be described thus: 5-hydroxytryptamine receptor 2A (HTR2A) small molecule agonists, cell-based qHTS assay (AID 1963587). Note: nearly all actives have a fitted effect of over 30% in size. Note: potency is the fitted concentration of half-maximal effect. The method in brief: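 HTR2A-CHO cells, plated 18 h at 37 C/5% CO2, dye-loaded 1 h at 37 C; compounds in DMSO added by pin tool (agonist mode). Intracellular calcium flux read as kinetic fluorescence on FDSS over 2 min at 1 s intervals.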

Sequence of Gonadotropin-releasing hormone receptor (Homo sapiens) (P30968 whole entry, looked up): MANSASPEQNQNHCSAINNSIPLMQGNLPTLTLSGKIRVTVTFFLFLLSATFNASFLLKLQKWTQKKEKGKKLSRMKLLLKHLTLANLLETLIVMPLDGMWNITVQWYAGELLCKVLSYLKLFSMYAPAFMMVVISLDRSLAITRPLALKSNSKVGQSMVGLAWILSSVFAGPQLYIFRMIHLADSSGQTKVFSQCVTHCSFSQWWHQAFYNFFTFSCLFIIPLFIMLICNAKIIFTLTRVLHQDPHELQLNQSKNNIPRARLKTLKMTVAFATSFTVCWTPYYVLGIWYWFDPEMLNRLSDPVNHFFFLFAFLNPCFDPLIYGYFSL
Sequence of Muscarinic acetylcholine receptor M1 (Homo sapiens) (P11229 whole entry, looked up): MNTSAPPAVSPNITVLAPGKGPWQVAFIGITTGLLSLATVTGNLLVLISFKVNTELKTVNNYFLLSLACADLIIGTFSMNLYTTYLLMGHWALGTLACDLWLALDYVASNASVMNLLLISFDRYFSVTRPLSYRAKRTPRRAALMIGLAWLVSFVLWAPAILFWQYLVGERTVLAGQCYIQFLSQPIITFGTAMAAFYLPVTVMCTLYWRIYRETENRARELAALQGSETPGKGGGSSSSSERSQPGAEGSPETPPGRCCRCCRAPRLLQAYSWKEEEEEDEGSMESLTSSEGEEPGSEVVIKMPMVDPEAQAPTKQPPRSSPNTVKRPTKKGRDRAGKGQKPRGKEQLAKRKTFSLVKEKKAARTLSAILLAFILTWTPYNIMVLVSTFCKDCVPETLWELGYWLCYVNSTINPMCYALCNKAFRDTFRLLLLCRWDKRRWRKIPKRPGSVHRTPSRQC
Sequence of D(2) dopamine receptor (Homo sapiens) (P14416 whole entry, looked up): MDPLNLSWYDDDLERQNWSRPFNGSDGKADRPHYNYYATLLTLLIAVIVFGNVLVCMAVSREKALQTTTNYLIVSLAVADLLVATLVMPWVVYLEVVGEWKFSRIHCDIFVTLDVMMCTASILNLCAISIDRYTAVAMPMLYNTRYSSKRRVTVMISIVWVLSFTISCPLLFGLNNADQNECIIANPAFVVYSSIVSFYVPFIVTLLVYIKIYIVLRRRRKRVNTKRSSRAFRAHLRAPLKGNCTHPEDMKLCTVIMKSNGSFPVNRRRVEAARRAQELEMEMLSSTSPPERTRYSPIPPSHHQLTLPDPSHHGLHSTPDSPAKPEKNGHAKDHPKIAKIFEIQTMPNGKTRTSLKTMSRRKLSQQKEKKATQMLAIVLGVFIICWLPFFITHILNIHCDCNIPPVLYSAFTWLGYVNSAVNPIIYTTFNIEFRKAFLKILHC
Sequence of 5-hydroxytryptamine receptor 2A (Homo sapiens) (P28223 whole entry, looked up): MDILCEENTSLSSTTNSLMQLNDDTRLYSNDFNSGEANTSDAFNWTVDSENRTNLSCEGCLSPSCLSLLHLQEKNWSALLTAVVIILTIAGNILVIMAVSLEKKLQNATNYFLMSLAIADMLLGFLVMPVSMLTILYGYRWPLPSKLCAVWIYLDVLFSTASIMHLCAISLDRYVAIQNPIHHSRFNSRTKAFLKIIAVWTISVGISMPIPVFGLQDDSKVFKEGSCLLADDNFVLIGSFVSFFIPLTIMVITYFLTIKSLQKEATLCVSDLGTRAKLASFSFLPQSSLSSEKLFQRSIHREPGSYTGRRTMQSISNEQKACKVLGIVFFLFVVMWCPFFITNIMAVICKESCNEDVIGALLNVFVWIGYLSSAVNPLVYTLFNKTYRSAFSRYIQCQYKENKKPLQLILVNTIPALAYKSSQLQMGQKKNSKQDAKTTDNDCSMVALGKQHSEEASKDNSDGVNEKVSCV

As for `C=CCOc1c(Br)cc(Br)cc1Br`, the Potency entry in experiment [1], in experiment [2], in [3], in [6], in [7] and in [8] was “inactive” each time. For the same compound, the Potency entry in experiment [9], in experiment [10], in experiment [11], in [12], in experiment [13] and in experiment [14] was “inactive” in each case. For the same compound, the Potency entry in experiment [15], in [16] and in experiment [17] was “inactive” in each case. The outcome in experiment [4] and in experiment [5] was inactive.
In the case of `c1ccc(CNc2ncnc3nc[nH]c23)cc1`, the Potency result in experiment [1], in [2], in experiment [3], in experiment [6], in experiment [7] and in experiment [8] was “inactive” throughout. For the same compound, the Potency result in [9], in experiment [10], in experiment [11], in experiment [12], in experiment [13] and in [14] was “inactive” each time. Also, the Potency entry in experiment [15], in experiment [18], in [19] and in [17] was “inactive” in each case. In addition, the result in experiment [4] and in experiment [5] was inactive.
As for `CCN(CC)CCOc1ccc(C(O)(Cc2ccc(Cl)cc2)c2ccc(C)cc2)cc1` (stereo not given), the Potency in [1] was 26.6 µM (active); in experiment [10], 19.9 µM (active). For the same compound, the Potency result in [2], in [3], in [6], in experiment [7], in experiment [8] and in experiment [9] was “inactive” each time. Besides, the Potency result in experiment [11], in [16], in experiment [18], in experiment [19] and in experiment [17] was “inactive” in each case. Further, the outcome in experiment [4] and in [5] was inactive.
Consider `C=C1CC[C@H]2O[C@]2(C)CC[C@@H]2[C@@H]1CC2(C)C`, for which the Potency entry in experiment [1], in experiment [2], in experiment [3], in [6], in experiment [7] and in experiment [8] was “inactive” throughout. In addition, the Potency result in experiment [9], in experiment [10], in experiment [11], in [12], in experiment [13] and in [14] was “inactive” throughout. Besides, the Potency entry in [15], in experiment [16], in experiment [18], in [19] and in [17] was “inactive” each time. In addition, the result in experiment [4] and in experiment [5] was inactive.
As for `O=C(O)C1CCC1`, the Potency result in experiment [1], in experiment [2], in experiment [3], in experiment [6], in experiment [7] and in experiment [8] was “inactive” in each case. Moreover, the Potency entry in experiment [9], in experiment [10], in experiment [11], in [20], in experiment [12] and in experiment [13] was “inactive” throughout. Moreover, the Potency entry in experiment [14], in [15], in experiment [16], in experiment [18], in experiment [19] and in [17] was “inactive” in each case. Moreover, the result in experiment [4] and in experiment [5] was inactive.
For `CCCC(=O)C(=O)O`, the Potency entry in [1], in [2], in experiment [3], in experiment [6], in [7] and in [8] was “inactive” each time. Also, the Potency result in [9], in [10], in experiment [11], in experiment [13], in [14] and in experiment [15] was “inactive” each time. Moreover, the Potency entry in experiment [16] and in [17] was “inactive” throughout. Also, the outcome in experiment [4] and in experiment [5] was inactive. Also, the Potency in [12] was 10.6 µM (active).
Regarding `CCCCN(CCCC)CCCOC(=O)c1ccc(N)cc1`, the Potency entry in experiment [1], in [2], in experiment [3], in [6], in [7] and in experiment [8] was “inactive” each time. The Potency result in experiment [9], in experiment [10], in experiment [11], in experiment [12] and in experiment [13] was “inactive” throughout. For the same compound, the result in [4] and in experiment [5] was inactive. In addition, in experiment [20], the Potency was 3.38 µM (active).
